# Shown are actives, neighbours in structure and some others; about 4.6% of the full set was active somewhere.
# TRHR PAM: allosterically enhances the human TRH receptor. enhancement, % at 2 µM. actives 0.66% (n = 360,000). TRHR cells, fluo-8 calcium fluorescence, EC20 TRH enhancement. P34981. AID 493056; in the data active means enhancement above about 30%; further: 0% is about no effect
#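 TRHR-expressing cells loaded with fluo-8 calcium dye were read kinetically (ex 480/em 530) during compound addition, then stimulated with an EC20 of TRH (10 nM final). Enhancement of the Gq-mediated intracellular calcium response was scored.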
# D1 potentiator: enhances dopamine response at the human D1 receptor; HEK293 TREx D1 cells, calcium flux, dopamine EC20 potentiation; P21728; potentiation, % at 10 µM; actives 0.036% (n = 360,000); in the data active means potentiation above about 30%; further: 0% is about no effect
# Target sequence (P21728 whole entry, looked up): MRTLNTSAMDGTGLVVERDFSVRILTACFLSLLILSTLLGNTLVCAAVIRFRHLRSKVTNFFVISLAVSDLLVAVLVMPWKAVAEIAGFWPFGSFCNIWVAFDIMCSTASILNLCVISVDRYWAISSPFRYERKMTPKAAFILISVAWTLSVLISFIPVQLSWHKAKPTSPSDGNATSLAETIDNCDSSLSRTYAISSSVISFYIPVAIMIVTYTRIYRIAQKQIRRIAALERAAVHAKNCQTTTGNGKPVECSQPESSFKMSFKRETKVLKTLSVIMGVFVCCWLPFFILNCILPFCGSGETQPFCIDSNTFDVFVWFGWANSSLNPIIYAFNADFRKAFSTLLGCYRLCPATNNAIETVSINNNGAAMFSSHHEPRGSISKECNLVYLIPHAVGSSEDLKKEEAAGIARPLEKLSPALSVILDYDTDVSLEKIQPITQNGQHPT
# D1 antag: human D1 dopamine receptor antagonism; HEK293 TREx D1 cells, calcium flux, dopamine EC80; active compounds read low; activity change, negative = inhibition, % at 10 µM; actives 3.2% (n = 360,000); in the data active means activity change below about -30%; further: on the % scale 0 is the no-effect control and ±100 the full control effect
#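 Compound effects on dopamine-evoked calcium signalling were measured in tetracycline-induced HEK293 Trex D1 cells. Dopamine at EC80 followed a 180 s compound pre-read, and fluorescence was tracked kinetically for 180 s more.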
# D1 agonist: human D1 receptor agonism; actives 1% (n = 360,000); HEK293 T-REx D1 cells, calcium flux, agonist mode; activation, % at 2 µM; AID 504660; P21728; further: 0% is about no effect
#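 Tetracycline-induced HEK293 TREx D1 cells, force-coupled to calcium signalling, were dye-loaded with a no-wash calcium kit. Compound was pin-added after a 10 s baseline. Fluorescence was read kinetically at 1 cycle/s for 180 s, with calcium rises flagged as agonism.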
# TRHR ag: activates the human TRH receptor. P34981. actives 0.18% (n = 360,000). activation, % at 2 µM. TRHR cells, calcium flux fluo-8, FDSS agonist mode; further: 0% is about no effect
#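 Agonist-mode FDSS calcium read (Ex 480/Em 530, 1 s cycles) in 1536-well TRHR cells with fluo-8 dye, after 10-cycle baseline and 23 nL compound addition; TRH at EC20 (10 nM final) added afterwards for the enhancer phase.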
# * marks the source's active call; other numbers are inactive results; / = no result shown. Unless noted, no stated cut-off is given here; in the data, active means activation above about 30%; inactive means the rest.
SMILES,TRHR PAM,D1 potentiator,D1 antag,D1 agonist,TRHR ag
COc1ccc(N2C(=O)/C(=C/c3ccc(N(C)C)o3)C(=O)NC2=S)cc1,-1,3,-3,35*,11
CCC(CO)NC(=O)C1C=C2c3cccc4[nH]cc(c34)CC2N(C)C1 (centres undefined),-3,-14,-86*,25,0
COCc1cc(OC(=O)N(C)C)nc2c1c(C)nn2C,-3,0,-2,0,0
O=C(Nc1ccc(Cl)cc1C(=O)c1ccccc1)c1ccco1,-6,-5,-33*,5,0
C[C@H]1CCC/C=C/C2C[C@H](O)CC2[C@H](O)/C=C/C(=O)O1 (some centres undefined),-1,-3,-41*,2,0
COC(=O)C1=C(c2cccc(C#N)c2)C[C@@H]2CC[C@H]1N2C(=O)NC1Cc2ccccc2C1,-5,-5,-41*,1,0
CCOc1ccc2nc(NC(=O)c3cccn(Cc4ccccc4C)c3=O)sc2c1,2,-2,-16,1,0
Cc1ccccc1CN1CCN(Cc2ccccc2)CC1,4,-8,12,1,-1
O=P(Nc1ccccc1)(Oc1ccccc1)Oc1ccccc1,17,5,2,2,0
Cc1ccc(-n2c(O)c(C=NC3CCCCC3N)c(=O)[nH]c2=O)cc1C (centres undefined),-6,-4,1,2,1
N#Cc1cc2c(nc1SCC(=O)Nc1ccc(C(F)(F)F)cc1)C1CCN2CC1,16,-4,17,3,-1
C=CCN1CCc2cccc3c2[C@H]1Cc1ccc(O)c(O)c1-3,4,4,-90*,32*,0
Cc1cccc(-n2c(/C=C\c3cccc(Br)c3)nc3ccccc3c2=O)c1,0,-1,1,-4,0
Cc1ccc(NC(=O)N(Cc2ccc3c(c2)OCO3)C2CCN(Cc3ccccc3)CC2)cc1Cl,-5,-5,-7,42*,5
O=[N+]([O-])c1cc(O)c(O)c([N+](=O)[O-])c1,-1,-2,-41*,-1,0
COC(=O)c1ccccc1NC(=O)c1cccn(Cc2cccc(Cl)c2)c1=O,0,-4,2,3,0
O=C1CC(c2ccc(F)cc2)c2c(c3ccccc3oc2=O)O1 (centres undefined),1,-1,-13,0,1
CCOC(=O)C1CCCN(c2ccc([N+](=O)[O-])c3nonc23)C1 (centres undefined),33*,15,-29,752*,248*
CN1CCN(c2cc([N+](=O)[O-])ccc2Cl)CC1,0,-6,-51*,1,0
CC1CN(CCc2ccccc2)CC(C)O1 (centres undefined),-1,-4,0,1,-1
CC/C(CC(c1ccccc1)c1c(O)c2ccccc2oc1=O)=N\NC(N)=S (centres undefined),9,-12,-32*,4,0
C[N+]1(CC2COC(c3ccco3)O2)CCCCC1 (centres undefined),-1,-2,-33*,2,4
O=S(=O)(NC1CCCCC1)OCC(Cl)(Cl)Cl,-6,-3,-34*,1,0
CCN(CC)c1ccc(/C=N/c2sc3c(c2C#N)C2CCN3CC2)c(O)c1,-14,-2,4,247*,52*
CC(C)(C)c1ccc(C(=O)Nc2ccc(Cl)cc2C(=O)c2ccccc2)cc1,-2,4,9,-2,0
SMILES,TRHR PAM,D1 potentiator,D1 antag,D1 agonist,TRHR ag
CCN(CC)c1ccc(/C=C/[N+](=O)[O-])cc1,0,-3,-19,254*,72*
Cc1ccc(N2C(=O)/C(=C/N3CCN(C(=O)c4ccco4)CC3)C(=O)NC2=S)cc1C,-1,-6,-35*,1,1
O=Cc1cn(Cc2ccccc2F)c2ccccc12,9,-4,-7,18,-1
CC(C)[C@@]1(NC(=O)[C@@H]2C=C3c4cccc5[nH]cc(c45)C[C@H]3N(C)C2)O[C@@]2(O)[C@@H]3CCCN3C(=O)[C@H](Cc3ccccc3)N2C1=O,4,1,-1,27,3
COc1ccc(CC(=O)Nc2ccc3c(C(F)(F)F)cc(=O)oc3c2)cc1OC,-5,-7,13,-1,-1
Cc1[nH]c2ccc(OC(F)(F)F)cc2c1CCNCc1ccc(Cl)cc1,-3,0,-10,41*,3
CN(C)C1(CNC(=O)Nc2ccc(Cl)c(Cl)c2)CCCCC1,16,-9,-7,32*,4
CC(Cc1ccccc1)NCC(=O)Nc1cc(N(C)C)nc2ccccc12 (centres undefined),-8,9,-50*,-1,0
COC(=O)C1=C(c2ccc3ccccc3c2)C[C@@H]2CC[C@H]1N2C(=O)NCc1ccc(C(F)(F)F)cc1,13,1,20,4,1
CNC(=O)c1cccn(Cc2cccc(C(F)(F)F)c2)c1=O,-1,-4,-32*,2,1
O=C(Nc1ccc(Cl)cc1C(=O)c1ccccc1Cl)c1ccco1,1,-7,-39*,2,1
Cc1nnc(NC(=O)c2cccn(Cc3ccccc3F)c2=O)s1,-1,-2,2,1,0
Brc1ccc2c(c1)C(OC1CN3CCC1CC3)c1ccccc1CS2 (centres undefined),1,-9,-36*,28,0
CCN(CC)c1ccc(N=Cc2c(O)n(-c3ccccc3)c(=O)[nH]c2=O)cc1,4,-1,-1,86*,-1
O=C(Nc1ccc2c(c1)OCO2)c1cccn(Cc2ccccc2)c1=O,1,4,/,2,1
Cc1ccc(Cn2cccc(C(=O)Nc3ccc4c(c3)OCCO4)c2=O)cc1,5,-4,/,0,0
CCCN(CCC)C1CCc2ccc(O)cc2C1 (centres undefined),1,-5,-61*,-2,1
CCOc1ccc2nc(NC(=O)c3cccn(Cc4ccccc4Cl)c3=O)sc2c1,4,-3,-6,1,0
CCOC(=O)C1=C(N)Oc2c(c(=O)oc3ccccc23)C12C(=O)N(C)c1ccccc12 (centres undefined),-3,0,-67*,2,0
O=C(Nc1ccon1)c1cccn(Cc2cccc([N+](=O)[O-])c2)c1=O,13,-1,/,3,-1
Cc1ccc(C[n+]2c(-c3ccc(C)cc3)cc(-c3ccc(C)cc3)cc2-c2ccc(C)cc2)cc1,-6,5,12,39*,0
COc1ccc(-c2nc(CN3C(=O)CN=C(c4ccccc4Cl)c4cc(Cl)ccc43)c(C)o2)cc1OC,-10,1,10,1,0
Cc1ccc(Cn2cccc(C(=O)Nc3nnc(C)s3)c2=O)cc1,2,0,/,-1,0
N#Cc1cc([N+](=O)[O-])ccc1NC(=O)c1cccn(Cc2cccc(F)c2)c1=O,1,1,/,3,1

# Screening results as filed in PubChem.
